# The entries come from a sample that favours hits as a whole.
# CBX7 AlphaScr: inhibitors of human CBX7 binding to H3K27me3 peptide; hit rate 1.1% among 66,000; AlphaScreen His6-CBX7 / biotin-H3K27me3 peptide binding; active compounds read low; O95931; normalised signal (fraction of DMSO) (no concentration beside the values); AID 1224903; in the data active = normalised signal below about 0.5
# Target sequence (O95931 whole entry, looked up): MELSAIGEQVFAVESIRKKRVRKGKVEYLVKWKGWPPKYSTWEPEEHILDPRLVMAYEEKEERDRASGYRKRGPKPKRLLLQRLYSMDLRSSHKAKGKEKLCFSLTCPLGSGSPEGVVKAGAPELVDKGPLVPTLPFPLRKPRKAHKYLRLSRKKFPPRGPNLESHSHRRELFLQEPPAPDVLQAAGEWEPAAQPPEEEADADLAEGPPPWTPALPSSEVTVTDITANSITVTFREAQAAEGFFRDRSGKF
# * marks the source's active call; other numbers are inactive results; ! = not confirmed by another sample.
SMILES,CBX7 AlphaScr
CCOC(=O)c1cnc2ccc(OCC)cc2c1N1CCCCCC1,1.1
Cc1ccc(S(=O)(=O)Nc2ccccc2CNc2ccccn2)cc1,0.9
COc1ccc(Nc2nc(-c3sc(N)nc3C)cs2)cc1,0.31*
COc1ccc(Nc2nc3ccccc3[nH]2)cc1,0.85
CCOC(=O)c1cnc2ccc(OC)cc2c1Nc1ccc(C)cc1,0.99
CCOc1ccc(CNc2ccc3c(c2)ncn3-c2ccc(OC)cc2)cc1,0.75
CCC(=C(c1ccc(OC)cc1)c1ccc(OC)cc1)c1cn(CCCN(C)C)c2ccccc12,0.27*
CCCCN(C)C(=O)Cn1nc(Cc2cccnc2)c2ccccc2c1=O,1.1
CC(=O)N1CCc2cc(S(=O)(=O)NCCCN3CCCC(C)C3)ccc21 (stereo not drawn),1.3
Cc1cccc(Nc2nc(-c3ccc(Cl)cc3)cs2)c1,0.76
CCCc1ccc2c(N)c(C(N)=O)sc2n1,0.96
Cc1cc(C)c(NC(=O)CN(C)S(=O)(=O)c2cccc3cccnc23)c(C)c1,1
COc1cccc(-c2cc(C(=O)NCc3ccc(Cl)c(Cl)c3)c3ccccc3n2)c1,1.1
CCc1ccc2oc(-c3cccc(NC(=O)c4ncn[nH]4)c3)nc2c1,0.013*
CCOC(=O)N1CCC(Nc2c(NC3CCC(C)CC3)c(=O)c2=O)CC1 (stereo not drawn),1
CCc1ccc(NC(=O)N(C2CCCCCC2)C2CCN(C(C)=O)CC2)cc1,1
Cc1cccc(NC(=O)C(=O)NCCCn2ccnc2)c1,0.42*
COc1cc(S(=O)(=O)NCCc2c(C)[nH]c3ccc(F)cc23)c(C)cc1C,0.91
Cc1nnc(SCC(=O)Nc2ccc3ccccc3c2)[nH]c1=O,1
COC(=O)CNc1c(-c2c[nH]c3ccccc23)nc2ccc(Br)cn12,0.8
CCOc1ccc(-c2nc3c(C(=O)OC)c[nH]n3c2NC2CCCCC2)cc1OC,0.7
COc1ccc(OC)c(NC2c3ccccc3C(=O)N2c2ccccn2)c1 (stereo not drawn),0.72
Cc1ccc(NC(=O)Cn2c(-c3ccccc3Cl)nc3sc(C)c(C)c3c2=O)cc1Cl,1
Cc1sc2ncn(CC(=O)NCCCC(=O)NC3CCCCC3)c(=O)c2c1C,1
CC(C)CN(CC(C)C)S(=O)(=O)c1ccc(C(=O)Nc2nnc(C3CC3)o2)cc1,0.0062*
SMILES,CBX7 AlphaScr
CCCCNC(=O)CN1C(=O)COc2ccc(C(C)(C)C)cc21,0.93
COc1ccc(N2CCN(c3oc(COc4ccc(C)cc4)nc3C#N)CC2)cc1,0.48*
Cc1cc2cc(CCNC(=O)Cc3ccc(F)cc3)c(=O)[nH]c2cc1C,0.98
CC(=O)Nc1ccc(Nc2nc(-c3c(C)nc4ccccn34)cs2)cc1,0.95
CCOC(=O)Cc1csc(NC(=O)COc2ccc(Br)cc2)n1,1
Cc1ccn2c(-c3csc(Nc4ccccc4)n3)c(C)nc2c1,0.84
COc1ccc(NC(=O)CSc2nccn2-c2ccc(OC)cc2)cc1,0.86
O=C(CC(Sc1cccc2cccnc12)c1ccc(F)cc1)c1cccs1 (stereo not drawn),0.0063*
Cc1ccc(Nc2nc(-c3c(C)nc4ccccn34)cs2)cc1,0.9
Cc1ccc2nc(-c3c[nH]c4ccccc34)c(Nc3ccc(F)cc3)n2c1,0.97
COCCNC(=O)c1ccc2c(c1)N(Cc1cccc(F)c1)C(=O)c1ccccc1S2,1
Clc1ccc2nc3c(c(Nc4ccc(Oc5ccccc5)cc4)c2c1)CCC3,1.1
CCOC(=O)c1cnc2c(OC)cccc2c1N1CCC(C)CC1,0.65
O=C(CN1C(=O)COc2ccccc21)NCc1ccc2c(c1)OCO2,0.97
COc1cc(S(=O)(=O)NCCc2c(C)[nH]c3ccc(Br)cc23)c(C)cc1C,0.59
Cc1n[nH]c(C)c1CCCCCOc1ccccc1F,1.1
COc1ccccc1-c1csc(NC(=O)c2ccc(S(=O)(=O)N(C)c3ccccc3)cc2)n1,0.97
COc1ccc(N2C(=O)CC(NCc3ccc(OC)c(OC)c3)C2=O)cc1 (stereo not drawn),1
Cc1ccc(-c2nnc(Nc3cccc(O)c3)c3ccccc23)cc1S(=O)(=O)NC(C)(C)C,0.4*
CN(C)S(=O)(=O)c1ccc(C(=O)Nc2nnc(-c3cccs3)o2)cc1,0.22*
COc1ccc(-c2nc(CS(=O)(=O)CC(=O)NCCN3CCCC3)c(C)o2)cc1,1
CCCCNC(=O)C1CCN(Cc2nc(-c3ccccc3F)oc2C)CC1,1.1
CCOCCCNC(=O)c1ccc2c(c1)nc(C)n2-c1ccc(F)c(F)c1,1
Cc1ccc(-c2noc(CCC(=O)Nc3cnc4ccccc4c3)n2)cc1,1.2
Cc1ccc(OCc2nc(C#N)c(N3CCCCCC3)o2)cc1,0.4*
SMILES,CBX7 AlphaScr
Cc1ccc(-c2nnc(Nc3ccc(O)cc3)c3ccccc23)cc1S(=O)(=O)NC(C)(C)C,0.67
CCOc1ccc(C(=O)Nc2ccc(-c3nc4cc(Cl)ccc4o3)cc2)cc1Cl,0.95
CCOC(=O)Cn1c(=O)c(-c2cc(Br)ccc2NC)nc2cc3ccccc3cc21,0.84
COc1ccc(-c2cc(-c3ccc(F)cc3)nc(N3CCOCC3)n2)cc1,1.1
Cc1ccc(-n2c(CCC(=O)O)ccc2-c2ccc(F)cc2)cc1,1
COc1ccc(OC)c(NC(=O)c2c(NCc3ccc(N(C)C)cc3)sc3c2CCCC3)c1,0.48*
Cc1cc2c(=O)n(CC(=O)Nc3ccc(F)c(Cl)c3)cnc2s1,0.99
CCCc1cc(-c2[nH]ncc2-c2ccc3c(c2)OCCO3)c(O)cc1OC,0.29*
CCOC(=O)c1cnc2c(C)cc(C)cc2c1Nc1ccc(C)cc1,1.3
Cc1ccccc1NC(=O)c1ccc(F)c(S(=O)(=O)N2CCN(c3ccccc3)CC2)c1,0.99
COC(=O)C(C)NC(=O)CC12CC3CC(CC(C3)C1)C2 (stereo not drawn),1
CC(NC(=O)NC1(c2ccccc2)CC1)C12CC3CC(CC(C3)C1)C2 (stereo not drawn),0.87
COc1ccc(CCNC(=O)C2c3ccccc3C(=O)N2C(C)c2ccccc2)cc1OC (stereo not drawn),0.87
O=C(CCc1nc2ccccc2[nH]1)N1CCN(c2cccc(Cl)c2)CC1,1.1
COc1ccc(-c2csc(Nc3ccc(C)c(Cl)c3)n2)cc1F,0.39*!
CCN1CCN(c2oc(COc3ccc(Cl)cc3)nc2C#N)CC1,0.72
COc1ccc(Cl)cc1NC(=O)CSc1nccn1-c1ccc(F)cc1,0.4*
COc1ccccc1-c1nnc(NC(=O)c2ccc(S(=O)(=O)N3CCCC(C)C3)cc2)o1 (stereo not drawn),0.82
CC(=O)N1CCc2cc(S(=O)(=O)Nc3ccc(Br)cc3C)ccc21,1.3
CC(=O)Nc1cccc(Oc2ccc3c(c2)C(=O)N(c2ccc(C)cc2C)C3=O)c1,0.99
